# Bioassay records deposited in PubChem by Buhrlage Lab, Dana-Farber Cancer Institute and Novartis Institutes for BioMedical Research (Cambridge, Mass).
# Hits are enriched below; roughly 11% of the tested compounds scored in any of these assays.
# USP28 inh: human USP28 deubiquitinase inhibition | Q96RU2 | purified USP28, Ub-rhodamine cleavage fluorescence, 30 min | inhibition, % at 25 µM | 47,000 compounds, 3% hits
# USP17 inh: human USP17-like deubiquitinase inhibition | 47,000 compounds, 6.5% hits | purified USP17, Ub-rhodamine cleavage fluorescence, 3 h | AID 1645855 | inhibition, % at 50 µM
# Target sequence (A8MUK1 whole entry, looked up): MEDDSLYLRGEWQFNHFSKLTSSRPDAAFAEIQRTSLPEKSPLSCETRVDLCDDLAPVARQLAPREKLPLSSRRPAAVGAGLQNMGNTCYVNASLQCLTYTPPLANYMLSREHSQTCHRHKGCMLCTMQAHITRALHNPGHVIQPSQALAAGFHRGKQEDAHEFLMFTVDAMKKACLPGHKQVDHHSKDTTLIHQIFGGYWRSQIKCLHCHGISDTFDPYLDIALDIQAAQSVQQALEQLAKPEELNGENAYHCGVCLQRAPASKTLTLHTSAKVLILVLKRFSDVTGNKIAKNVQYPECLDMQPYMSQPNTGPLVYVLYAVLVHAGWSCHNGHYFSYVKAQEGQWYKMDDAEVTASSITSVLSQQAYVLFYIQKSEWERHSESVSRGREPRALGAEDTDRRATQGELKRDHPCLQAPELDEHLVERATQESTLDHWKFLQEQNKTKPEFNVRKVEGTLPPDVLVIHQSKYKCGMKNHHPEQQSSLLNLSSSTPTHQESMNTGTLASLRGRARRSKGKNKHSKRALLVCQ
# USP30 block: human USP30 deubiquitinase inhibition | Q70CQ3 | purified USP30, Ub-rhodamine cleavage fluorescence | inhibition, % at 25 µM | 47,000 compounds, 5.3% hits
# Active calls of the source: *; · = no result shown. No stated cut-off is given here; in the data, active means inhibition above about 30%; inactive means the rest.
SMILES,USP28 inh,USP17 inh,USP30 block
O=C(NCCN1CCOCC1)c1ccc(-n2cccn2)c(C#Cc2cccnc2)c1,-4.5,-7.5,4.9
O=C(c1cccnc1)N1Cc2nc(C(=O)N3CCCC3)oc2C1,-6.6,-16.6,-72.4
COc1ccc(C(=O)Nc2ccc(C(=O)OCc3cc(=O)n4ccsc4n3)cc2)cc1,·,38.1*,·
CC12CN3CC(c4ccccc4)(CN(C1)C3c1ccc(O)cc1)C2=O (centres undefined),-11.6,-4.7,-11.4
COC(=O)Cc1sc(N2CCOCC2)nc1-c1ccccc1,-8.3,-9.1,-86.3
CCc1ccc(NC(=O)COC(=O)C2CC(=O)N(c3ccc(F)cc3)C2)cc1 (centres undefined),25.2,12.7,13.7
O=C(Cn1c(=O)[nH]c2ccccc2c1=O)NCc1ccccc1Cl,6.4,40.0*,17.4
CC(=O)Nc1ccc(-n2cnc(C(=O)N3CCCC(C)C3)c2)nc1 (centres undefined),6.5,11.1,41.2*
O=C(Cc1c[nH]c2ccccc12)Nc1nc2ccccc2s1,63.5*,4.8,-7.6
Cc1ccc(NC(=O)CSc2nnc(-c3n[nH]c4c3CCC4)n2N)cc1C,-1.3,4.7,20.7
Cc1cc(NCCC(=O)Nc2ccc(F)cc2)n2nc(-c3cccnc3)nc2n1,8.3,-3.0,-1.0
CN(C)S(=O)(=O)Oc1ccc(C(=O)Nc2ccc(F)cc2)cc1,31.8*,40.4*,40.9*
Cc1ccc(-c2nnc(-c3nnn(-c4ccc(C)cc4)c3C)o2)cc1,14.6,25.1,35.1*
COc1cc(N)c(Cl)cc1C(=O)OCC(=O)c1ccc2c(c1)OCCO2,54.5*,1.5,0.0
O=C(Nc1ccccc1C(=O)OCc1cc(=O)n2ccsc2n1)c1ccc(F)cc1,-24.1,-7.6,-187.8
CCOc1ccc2[nH]c(=O)c(CN(C(=O)c3cccs3)C3CCCC3)cc2c1,-7.8,65.8*,7.2
CN(Cc1ccccc1Cl)C(=O)c1cccc(S(=O)(=O)N2CCc3ccccc32)c1,12.7,-8.3,22.1
Cc1ccc(NC(=O)c2ccc3nn(CC(=O)Nc4ccc(C)cc4C)c(=O)n3c2)cc1,-19.4,-18.4,-50.3
Cn1c(NC(=O)c2ccc(Cl)c([N+](=O)[O-])c2)cc(=O)n(C)c1=O,10.2,1.7,9.9
CCCCOc1ccc(N(C(=O)CCCC(=O)Nc2ccccn2)C(C(=O)NC2CCCC2)c2ccc(F)cc2)cc1 (centres undefined),-0.1,-1.6,2.4
COCCN1C(=O)C[C@@H]2[C@H]1CCN2C(=O)c1cncc(C)c1,16.3,7.0,30.8*
CC1[C@@H]2[C@@H](COc3cccnc3)C[C@H](CN1C(=O)c1cccnc1)N2C (some centres undefined),-4.7,-58.5,-40.7
Cc1cc(Cl)c2c(c1)[C@]1(C(=O)N2)N2CCC[C@H]2[C@@H](C(=O)c2cc3ccccc3o2)[C@]12C(=O)Nc1ccccc12,-18.6,63.3*,-47.7
C/C1=C/C=C/C=C\[C@H](C)[C@@H](O)CC(=O)/C(C)=C/C[C@H](O)/C=C/[C@H](C)[C@H](O)[C@@H](C)/C=C(\C)C(=O)c2c(O)c(C)cc3c2C(=O)C=C(NC1=O)C3=O,-47.2,21.2,-283.7
CC(=O)Nc1ccc2nc(NC(=O)c3cc(C)n(C)n3)sc2c1,-2.6,-9.7,3.8
SMILES,USP28 inh,USP17 inh,USP30 block
O=C(NCCc1c[nH]c2ccc(F)cc12)c1cn2cc(Cl)ccc2n1,6.2,23.8,-23.6
CN(C)C(=O)N1C[C@@H]2C(=O)N(C)C3(CCN(S(=O)(=O)Cc4ccccc4)CC3)[C@@H]2C1,3.8,-26.8,7.7
CCc1ccc(OC)c(S(=O)(=O)Nc2cccc(O)c2)c1,0.5,0.0,2.0
COc1ccc(CSc2nc3ccncc3n2CC(=O)Nc2ccc(C)cc2C)cc1,70.2*,72.1*,84.2*
CCOc1ccc2c(c1)c(=O)c(C(=O)c1ccc(C)cc1)cn2CC(=O)Nc1ccc(C)c(C)c1,·,18.9,·
CCOc1ccc(-n2c(C)c3c(C)nn4cc(-c5ccccc5)cc4c3c2C)cc1,8.5,30.7*,31.6*
COc1ccc(OC)c(N(C(=O)CCCC(=O)Nc2ccccn2)C(C(=O)NC2CCCCC2)c2ccc(F)cc2)c1 (centres undefined),-3.9,35.3*,9.0
Cc1ccc(NC(=O)CCc2nnc(C(=O)Nc3ccccc3)s2)cc1C,0.2,39.2*,-65.7
Cc1nc(C2CN(C(=O)c3cccc4ncccc34)CCO2)cc(=O)[nH]1 (centres undefined),-0.9,-5.0,0.0
Cc1ccccc1NC(=O)Cn1cnc(S(=O)(=O)N2CCCCC2)c1,-6.3,-1.4,-0.1
CCOc1ccc(NC(=O)c2ccccc2N2C(=O)[C@@H]3Cc4c([nH]c5ccccc45)C(c4ccc(OC)cc4)N3C2=O)cc1 (some centres undefined),-81.8,-55.7,-278.1
N#Cc1nc(Cc2ccccc2)oc1N1CCN(c2ccccc2)CC1,0.0,0.0,-1.3
